The record followed here is PubChem BioAssay AID1259245 (Vanderbilt High Throughput Screening Facility, 2017).

The structures appear in SMILES notation. The campaign covered roughly 40,000 compounds. About 1,400 (3.5%) were called active.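 Rule for the calls: active = any of four per-well response measures lying three or more SD from its plate-wide compound average, in either direction; inactive = the rest, inconclusive results apart.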 The list comes from a sample in which actives are over-represented; it also holds similar structures and randomly drawn compounds.

For this experiment, the target named is Voltage-dependent calcium channel gamma-2 subunit (Mus musculus) + Glutamate receptor 2 (Rattus norvegicus) (UniProt O88602+P19491). Description: modulators of GluA2-stargazin AMPA receptor complexes, primary screen, cell-based, membrane potential dye (AID 1259245). The following applies: HEK293 GluA2+stargazin, membrane potential dye (FDSS), glutamate EC50, at 30 µM, hits were called plate by plate, in both directions; compound max-min signal: compound-alone response (agonism); glutamate slope, % of max: measured here: glutamate response slope, % max.
Sequence of Voltage-dependent calcium channel gamma-2 subunit (Mus musculus) + Glutamate receptor 2 (Rattus norvegicus) (O88602 whole entry, looked up): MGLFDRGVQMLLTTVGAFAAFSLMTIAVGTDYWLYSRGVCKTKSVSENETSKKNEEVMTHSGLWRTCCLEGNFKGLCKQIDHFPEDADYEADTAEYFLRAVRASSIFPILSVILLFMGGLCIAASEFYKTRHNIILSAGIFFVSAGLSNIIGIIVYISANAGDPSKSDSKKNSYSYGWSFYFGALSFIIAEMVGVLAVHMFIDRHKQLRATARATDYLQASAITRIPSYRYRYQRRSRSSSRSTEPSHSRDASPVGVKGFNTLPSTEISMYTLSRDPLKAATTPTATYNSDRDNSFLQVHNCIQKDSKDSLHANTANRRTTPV
Sequence of Voltage-dependent calcium channel gamma-2 subunit (Mus musculus) + Glutamate receptor 2 (Rattus norvegicus) (P19491 whole entry, looked up): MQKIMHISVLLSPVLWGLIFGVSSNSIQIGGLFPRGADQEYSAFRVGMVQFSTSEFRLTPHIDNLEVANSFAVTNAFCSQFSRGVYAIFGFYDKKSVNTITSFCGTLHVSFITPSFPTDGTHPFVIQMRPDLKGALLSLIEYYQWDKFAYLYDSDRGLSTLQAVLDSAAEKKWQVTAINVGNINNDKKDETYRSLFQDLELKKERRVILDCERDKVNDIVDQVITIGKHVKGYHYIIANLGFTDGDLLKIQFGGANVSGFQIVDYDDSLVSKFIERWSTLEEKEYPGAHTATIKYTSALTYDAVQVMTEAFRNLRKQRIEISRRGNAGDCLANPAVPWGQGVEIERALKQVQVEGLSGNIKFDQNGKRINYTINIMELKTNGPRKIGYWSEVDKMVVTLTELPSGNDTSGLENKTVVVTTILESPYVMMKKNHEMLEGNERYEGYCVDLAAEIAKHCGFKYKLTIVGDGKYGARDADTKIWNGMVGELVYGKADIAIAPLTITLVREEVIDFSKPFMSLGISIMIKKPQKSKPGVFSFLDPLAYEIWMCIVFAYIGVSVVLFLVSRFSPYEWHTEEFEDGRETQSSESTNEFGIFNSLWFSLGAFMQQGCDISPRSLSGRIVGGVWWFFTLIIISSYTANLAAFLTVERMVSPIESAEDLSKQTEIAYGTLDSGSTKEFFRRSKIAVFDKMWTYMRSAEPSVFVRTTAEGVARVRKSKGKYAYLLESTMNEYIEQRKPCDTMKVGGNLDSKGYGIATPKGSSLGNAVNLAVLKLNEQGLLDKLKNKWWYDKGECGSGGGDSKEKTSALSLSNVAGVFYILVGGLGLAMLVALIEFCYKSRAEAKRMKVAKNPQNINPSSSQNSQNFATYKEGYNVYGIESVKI
On to `CCCn1c(N2CCC(C(N)=O)CC2)nc2c1c(=O)n(C)c(=O)n2C`, for which the compound max-min signal is 0.0828; the glutamate response, % of max was 24.8% (inactive); the glutamate slope, % of max was 45.3%.
Taken in the same sequence, the figures for `Cc1cc(N(C)C)nc(-n2cc([N+](=O)[O-])cn2)n1` were 0.178, 35.4% (active) and 63.4%.
The like results for `CCc1nc2sc(C(c3ccc(F)c(F)c3)N3CCN(C(C)=O)CC3)c(O)n2n1` (stereo not drawn) were, in that order, 0.111, 52.6% (inactive) and 74.4%.
As for `Cc1nc(-c2cccs2)c(CCC(=O)NCc2ccc3c(c2)OCO3)s1`, the compound max-min signal came out at 0.114; the glutamate response, % of max is 10.6% (active); the glutamate slope, % of max was 25.8%.
For `Cc1ccc(-c2nc3c(C)cc(C)cc3c(=O)o2)cc1`, the compound max-min signal was 0.127; the glutamate response, % of max was 23.3% (inactive); the glutamate slope, % of max came to 45.9%.
Take `CCCOc1ccc(N2CCN(C(=O)COc3ccc4ccccc4c3)CC2)nn1`: the compound max-min signal was 0.0411; the glutamate response, % of max was 42.7% (inactive); the glutamate slope, % of max is 61.1%.
The like results for `Cc1cc(C)cc(-n2c(SCC#N)nc3cc(C(=O)NC4CCCC4)ccc3c2=O)c1` were, in that order, 0.127, 50.2% (inactive) and 72.1%.
The like results for `Cc1cc(C)n(CCNC(=O)/C=C/c2cccs2)n1` were, in that order, 0.131, 25.6% (inactive) and 56.8%.
The like results for `Cn1cccc1C(O)CNC(=O)C1(c2ccccc2)CCOCC1` (stereo not drawn) were, in that order, 0.0879, 49.3% (inactive) and 62.9%.
Take `COc1ccc(CCS(=O)(=O)Nc2ccc3c(c2)N(C(C)=O)CC3)cc1`: the compound max-min signal came to 0.0917; the glutamate response, % of max is 25.2% (inactive); the glutamate slope, % of max came out at 47.2%.
For `O=C(NCc1ccc2c(c1)OCO2)c1ccc(=O)[nH]n1`, the compound max-min signal worked out at 0.05; the glutamate response, % of max was 25.6% (inactive); the glutamate slope, % of max came out at 54.3%.
The like results for `COc1ccc(OC)c(-c2ccc(=O)n(CC(=O)N3CCOCC3)n2)c1` were, in that order, 0.0773, 62.3% (inactive) and 97.9%.
Regarding `COc1cc(OC)cc(C(=O)Nc2nnc(-c3cc(OC)c(OC)c(OC)c3)o2)c1`, the compound max-min signal came out at 0.259; the glutamate response, % of max was 56.5% (active); the glutamate slope, % of max was 83.8%.
The like results for `CSc1ccccc1C(=O)NCC(C)(O)C1CC1` (stereo not drawn) were, in that order, 0.0943, 38.3% (inactive) and 57.1%.
With `CC(=O)N1CC(C(=O)Nc2cccc3nsnc23)C1`, the compound max-min signal worked out at 0.0775; the glutamate response, % of max is 30.1% (inactive); the glutamate slope, % of max is 49.8%.
The like results for `O=C(c1ccc(Cl)c(N2C(=O)CCS2(=O)=O)c1)N1CCc2ccccc2C1` were, in that order, 0.0843, 26.4% (inactive) and 47.6%.
As to `COc1cc(C(=O)Nc2nnc(-c3ccc(SC)cc3)o2)cc(OC)c1OC`, the compound max-min signal turned out to be 0.0956; the glutamate response, % of max is 30.8% (inactive); the glutamate slope, % of max stood at 51.3%.
Turning to `CC(C)NC(=O)Nc1ccc(CN2CCN(C)CC2)cc1`, the compound max-min signal came to 0.107; the glutamate response, % of max was 37% (inactive); the glutamate slope, % of max came out at 57.1%.
As for `COc1ccc2c(=O)c(Oc3ccc(C(=O)N4CCN(c5ccccn5)CC4)cc3)c(C)oc2c1`, the compound max-min signal was determined as 0.0327; the glutamate response, % of max is 28.3% (active); the glutamate slope, % of max was 56.7%.
The like results for `COC(=O)c1ccc2c(=O)n(Cc3ccc(C(=O)N4CCCCCC4)cc3)c(=S)[nH]c2c1` were, in that order, 0.108, 50.5% (inactive) and 81%.
The like results for `Cc1nc(NC(=O)c2ccc3c(c2)CCCC3)sc1C` were, in that order, 0.129, 29.7% (inactive) and 50.6%.
The like results for `COc1ccccc1OCC(=O)Nc1cc(C(=O)N2CCOCC2)cn(C)c1=O` were, in that order, 0.134, 36.2% (inactive) and 63%.
Regarding `CCOC(=O)N1CCN(/C=C(\C#N)C(=O)Nc2ccccc2)CC1`, the compound max-min signal is 0.158; the glutamate response, % of max is 47.6% (inactive); the glutamate slope, % of max was 78%.
As for `COCCn1c(=NC(=O)c2cc(C)no2)sc2cc(SC)ccc21`, the compound max-min signal came to 0.152; the glutamate response, % of max was 31.8% (inactive); the glutamate slope, % of max was determined as 54.7%.
Taken in the same sequence, the figures for `COc1ccc(NC(=O)CCc2sc(C)nc2-c2cccs2)cc1OC` were 0.123, 37.8% (inactive) and 60.9%.
Taken in the same sequence, the figures for `COc1cccc2sc(N(Cc3ccco3)C(=O)CSCc3ccccc3)nc12` were 0.0832, 31.9% (inactive) and 54.9%.
With `Cc1c(Cl)ccc2sc(N(Cc3ccccn3)C(=O)Cc3ccc(S(C)(=O)=O)cc3)nc12`, the compound max-min signal stood at 0.0569; the glutamate response, % of max is 22.1% (inactive); the glutamate slope, % of max is 54.5%.
For the compound `COc1ccc2c(c1)c(/C=C1\Oc3cc(O)cc(C)c3C1=O)cn2C`, the compound max-min signal came out at 0.239; the glutamate response, % of max was 23.6% (active); the glutamate slope, % of max was 43.9%.
`O=C(Nc1ccc(S(=O)(=O)Nc2nccs2)cc1)c1csc(-c2cnccn2)n1`: the compound max-min signal stood at 0.274; the glutamate response, % of max is 48.2% (active); the glutamate slope, % of max worked out at 85.9%.
In the case of `O=C(NCCn1ncc2c(N3CCN(c4ccccc4)CC3)ncnc21)c1cccs1`, the compound max-min signal turned out to be 0.0478; the glutamate response, % of max is 45.6% (inactive); the glutamate slope, % of max amounted to 68.2%.
The like results for `CC(=O)c1ccc(NC(=O)CSc2ccc(NC(=O)c3ccco3)nn2)cc1` were, in that order, 0.0373, 24.5% (active) and 47%.
With `COc1ccc(OC)c2sc(N(CCN3CCOCC3)C(=O)c3cccs3)nc12`, the compound max-min signal was 0.221; the glutamate response, % of max is 45.8% (inactive); the glutamate slope, % of max is 65.3%.
For the compound `CN(C)S(=O)(=O)NCC#CCN1CCc2ccccc2C1`, the compound max-min signal was found to be 0.0659; the glutamate response, % of max is 38.5% (inactive); the glutamate slope, % of max is 57.8%.
Regarding `O=C(CCc1ccccc1)NCCS(=O)(=O)N1CCN(Cc2ccccc2)CC1`, the compound max-min signal is 0.0536; the glutamate response, % of max was 24.3% (inactive); the glutamate slope, % of max was determined as 47.7%.
The like results for `CCOCCn1c(=NC(=O)c2cc(C)no2)sc2cc(OC)c(OC)cc21` were, in that order, 0.187, 27.5% (active) and 50.7%.
Taken in the same sequence, the figures for `O=C(NCc1ccc(Cl)cc1)C(=O)NCc1c(F)cccc1F` were 0.122, 54.4% (inactive) and 66.8%.
